Assay outcomes as filed in PubChem BioAssay.
This excerpt belongs to a sample that is enriched for hits.
RECQ1 helicase – blocks DNA unwinding by human RECQ1; RECQ1 DNA unwinding, red fluorescence kinetic read; AID 2549; P46063; actives 0.54% (n = 240,000); Potency, µM (titrated, usually from 57.3 µM), for inactives: top-dose activity, negative = inhibition, usual class: inhibitors;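 note: plate controls were vehicle for no effect and no enzyme for full effect; nearly all actives have a fitted effect of over 30% in size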
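50 nM RECQ1T1 preincubated 15 min with compound in Tris pH 8.0 buffer with MgCl2, DTT, Tween-20 and 2.5 ug/ml poly(dI-dC); started with 200 nM TAMRA/BHQ-2 forked duplex and 2 mM ATP. Unwinding read as fluorescence (525/598 nm), two reads 2 h apart.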
BLM inh – blocks DNA unwinding by human BLM helicase; Potency, µM (doses to about 56.1 µM), for inactives: at the highest dose activity change, negative = inhibition, hits mostly inhibitors; P54132; recombinant BLM DNA unwinding, fluorescence dequenching; actives 0.2% (n = 350,000);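 note: plate controls were vehicle for no effect and no enzyme for full effect; nearly all actives have a fitted effect of over 35% in size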
KDM4E inh – JMJD2E (human) inhibition; AID 2147; Potency, µM (series often up to 57.1 µM), for inactives: top-dose activity change, negative = inhibition, actives largely listed as inhibitors; B2RXH2; actives 1.6% (n = 230,000); JMJD2E catalytic domain, FDH-coupled NADH fluorescence (FDH is formaldehyde dehydrogenase);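 note: 0% = wells with enzyme and -100% = buffer wells without enzyme; nearly all actives have a fitted effect of over 50% in size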
L3MBTL1 inh – inhibitors of human L3MBTL1. AlphaScreen L3MBTL1–H3K9me1 peptide binding. Potency, µM (highest dose often 57.1 µM), for inactives: at the top dose activity, negative = inhibition, usual class: inhibitors. actives 0.66% (n = 230,000); note: nearly all actives have a fitted effect of over 60% in size
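Read-out is AlphaScreen signal from streptavidin donor and nickel chelate acceptor beads (10 ug/mL final each) bridging L3MBTL1 (50 nM) and biotinylated K9-monomethylated H3(1-15) peptide (75 nM), after 30 min compound exposure at room temperature.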
APE1 inh – inhibitors of human APE1 endonuclease. recombinant APE1, TAMRA/BHQ-2 abasic DNA cleavage fluorescence. Potency, µM (top dose mostly 65.8 µM), for the others: top-dose activity change, negative = inhibition, hits mostly inhibitors. actives 0.35% (n = 350,000). AID 2517;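 note: plate controls were vehicle for no effect and reference inhibitor for full effect; nearly all actives have a fitted effect of over 55% in size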
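Measures dequenching upon AP-site incision of a 5'-TAMRA/3'-BHQ-2 THF-containing duplex, 50 nM; human APE1 0.75 nM after 15 min room-temperature exposure to compound; kinetic three-point read at one-minute spacing.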
TDP1 block – inhibitors of human tyrosyl-DNA phosphodiesterase TDP1 | actives 0.28% (n = 350,000) | Q9NUW8 | AID 485290 | Potency, µM (top dose mostly 130 µM), without a hit: top-dose activity change, negative = inhibition, most hits filed as inhibitors | recombinant TDP1, AlphaScreen DNA substrate cleavage; note: nearly all actives have a fitted effect of over 40% in size
Target sequence (Q9NUW8 whole entry, looked up): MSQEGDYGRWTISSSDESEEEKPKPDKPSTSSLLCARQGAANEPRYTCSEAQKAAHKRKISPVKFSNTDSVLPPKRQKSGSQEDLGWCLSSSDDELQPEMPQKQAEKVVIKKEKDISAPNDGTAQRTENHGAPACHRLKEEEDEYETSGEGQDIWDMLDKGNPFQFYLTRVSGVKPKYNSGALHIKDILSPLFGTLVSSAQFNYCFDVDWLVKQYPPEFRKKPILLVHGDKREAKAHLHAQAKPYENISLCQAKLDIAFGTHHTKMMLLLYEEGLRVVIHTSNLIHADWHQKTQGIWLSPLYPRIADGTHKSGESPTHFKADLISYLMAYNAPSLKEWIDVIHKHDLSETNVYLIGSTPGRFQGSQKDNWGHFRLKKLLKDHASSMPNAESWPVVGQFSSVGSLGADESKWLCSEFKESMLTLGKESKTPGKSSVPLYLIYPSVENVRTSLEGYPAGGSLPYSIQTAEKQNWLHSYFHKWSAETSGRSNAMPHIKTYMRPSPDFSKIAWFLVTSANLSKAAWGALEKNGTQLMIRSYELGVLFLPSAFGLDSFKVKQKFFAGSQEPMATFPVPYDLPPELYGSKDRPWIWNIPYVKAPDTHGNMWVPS
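E. coli-derived human Tdp1, 1 nM final. Cpd preinc 15 min RT; substrate 15 nM final, 5 min RT; AS bead mix 10 ug/ml final, 10 min RT. Signal loss = tyrosine-FITC cleavage. No-enzyme wells = max signal.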
An asterisk follows results filed as active; i = inactive; ? = inconclusive; nt = no result shown; ! = repeats disagree; [ ] = dose if it differs, or a comment. Unless noted, calls come from the whole dose curve; as a rule, active = well fitted curve in the direction sought with a large enough effect; inconclusive = small, poorly fitted or top-dose-only effect, or another doubt; inactive = no such curve, though single readings can be large; an effect the other way counts as inactive or inconclusive. Unless noted, % is set by controls: 0 for no effect and ±100 for the full control effect; potency is the fitted concentration of half-maximal effect.

SMILES	RECQ1 helicase	BLM inh	KDM4E inh	L3MBTL1 inh	APE1 inh	TDP1 block
COC(=O)N/N=C/c1cc(N=Nc2ccccc2)ccc1O	-10%	-5%	4%	-9%	-2%	6%
CCOC(=O)OCC1OC(c2ccc(C(C)=O)cc2)C=CC1OC(=O)OCC (stereo not given)	4%[11.5 µM]	5%[12.4 µM]	nt	nt	0%[12.4 µM]	9%[21 µM]
CC1CC(=O)N(CC(=O)Nc2ccc(OC(F)(F)F)cc2)c2ccccc2S1 (stereo not given)	nt	-5%	nt	nt	nt	6%
Cc1ccc(C(=O)N/N=C/c2cccc(OC(=O)/C=C/c3ccco3)c2)cn1	?	-28%	-18%	32µM*	14µM*	nt
Cc1occc(=O)c1O	-5%	6%	16µM*	3%	15%	4%
O=C1/C(=C\c2ccc(O)c(O)c2)N=C2CCCCCN12	-5%	-1%	13µM*	?	-4%	-1%
Cc1ccc(Nc2c(-c3c[nH]c4ccccc34)nc3ccccn23)cc1	nt	0%	nt	nt	nt	15%
Fc1ccc(CNc2ccc(N3CCN(Cc4ccccc4)CC3)cc2)cc1	nt	-13%	nt	22µM*	32%	14%
Cc1cc(C(=O)N/N=C/c2cc([N+](=O)[O-])ccc2O)c2ccccc2n1	-4%	4%	28µM*	18µM*	15%	11%
O=C(NC(=S)NNC(=O)c1ccccc1O)c1cccnc1	10%	1%	20µM*	?	0%	1%
O=C(CNC(=O)c1cccs1)N/N=C/c1ccc(O)cc1O	-13%	0%	3.2µM*	nt	-3%	-1%
O=C1ON=C(c2ccccc2)/C1=C\c1ccco1	?	-8%	-11%	22µM*	?	-13%
COc1ccc(-n2nnnc2SCC(N)=O)cc1	-3%	-1%	-6%	4%	-6%	-2%
Cc1ccc(-c2c3c([nH]c(=S)c2C#N)CCCC3)o1	?	?	28µM*	?	?	32µM*
COc1ccc2c(c1OC)C(=O)O[C@H]2C1c2c(cc3c(c2OC)OCO3)CCN1C (stereo not given in full)	-15%	-8%	-1%	nt	-3%	12%[56.1 µM]
COC(=O)C1=CN(c2ccc(F)cc2)C=C(C(=O)OC)C1c1ccc(O)cc1	nt	-8%	nt	nt	38%	nt
CC(Sc1nc2c(c(=O)[nH]1)CCCC2)C(=O)Nc1ccc(Br)cn1 (stereo not given)	nt	-7%	nt	nt	12%	40µM*
O=C(NCC1CCCO1)C(=O)N/N=C/c1cc(Cl)ccc1O (stereo not given)	-3%	4%	13µM*	?	2%	nt
N[C@H](C(=O)O)c1nn[nH]n1	i	2%	20µM*	nt	-4%	11%[56.1 µM]
N#Cc1ccc(N=c2ssnc2Cl)cc1	-3%	2%	?	6%	10%	2%
CC1=C(C(=O)O)N2C(=O)C(NC(=O)C(N)c3ccc(O)cc3)C2SC1 (stereo not given)	19%	-3%	-14%	nt	2%	-11%[56.1 µM]
COc1ccccc1-n1c(SCC(=O)Nc2ccc(C)cc2)nc(O)cc1=O	-3%	0%	-6%	nt	2%	-4%
CCc1ccc(-c2cn3nc(C)c(C)nc3n2)cc1	13%	-2%	28µM*	-5%	-5%	6%
Cn1cc(/C=N/NC(=O)c2cc3cc(Br)ccc3o2)c2ccccc21	i	-2%	-2%	nt	3%	nt
Cc1cc(=O)n(C)c(=O)n1CCCCCN1CCCC1	-8%	-2%	?	28µM*	6%	-2%
SMILES	RECQ1 helicase	BLM inh	KDM4E inh	L3MBTL1 inh	APE1 inh	TDP1 block
CCOC(=O)c1c(-c2ccc(-c3ccccc3)cc2)csc1NC(=O)CCN1CCOCC1	1%	-14%	-30%	-1%	-4%	3%
Cc1ccc2oc(=O)c3cc(C(=O)NCCN4CCN(C)CC4)sc3c2c1	-5%	79%	?	35µM*	5%	2%
O=C1NC(=S)S/C1=C/c1ccc(N2CCOCC2)o1	1%	i	-4%	32µM*	3%	0%
Cc1cc(O)c(CN2CCN(c3ccc(F)cc3)CC2)c2oc(=O)cc(C)c12	nt	0%	nt	nt	nt	-3%
Cn1c(=O)c(-c2ccc(F)cc2)nc2cnc(Nc3ccccc3)nc21	i	-7%	nt	nt	3%	nt
CCc1oc(C(=O)O)cc1COC	-13%	3%	-28%	?	?	56µM*
Cc1ccccc1N1CCN(S(=O)(=O)CC23CCC(CC2NC(=O)C(N)CCS(C)(=O)=O)C3(C)C)CC1 (stereo not given)	-17%	-4%	nt	nt	-2%	8%
N#C/C(=C\c1ccccc1C(=O)O)c1nc2ccccc2[nH]1	nt	-8%	nt	nt	16%	nt
Cc1cccc(NC(=O)CN2C(=O)CCSc3ccc(S(=O)(=O)N4CCOCC4)cc32)c1C	nt	-6%	nt	nt	?	35µM*
CCCC[C@@H]1C[C@H]1[C@@H](NP(=O)(c1ccccc1)c1ccccc1)c1ccccc1OC	2%	-3%	15%	nt	-1%	8%
COc1cc([N+](=O)[O-])cc(/C=N/NC(=O)CSc2ccccn2)c1O	18%	-4%	20µM*	nt	9%	9%
O=C(/C=C/c1ccc(Cl)cc1)N1CCN(c2c(Cl)cccc2[N+](=O)[O-])CC1	-8%	-7%	0%	-18%	-4%	6%
Cc1nc2cc(NCc3ccccc3O)ccc2n1Cc1ccccc1	-16%	-2%	40µM*	-15%	2%	8%
CC(C)(C)n1ncc2c(=O)n(Cc3ccc(F)cc3Cl)cnc21	nt	nt	nt	nt	16%	nt
CC(C)(C)n1ncc2c(=O)n(Cc3cccc(Oc4ccccc4)c3)cnc21	nt	nt	nt	nt	-3%	nt
Cc1ccc(S(=O)(=O)Nc2cc(C)c(O)cc2C)cc1	i	-7%	-10%	1%	0%	4%
Cn1cccc1/C=C1/SC(=S)N(CC(=O)O)C1=O	3%	0%	22µM*	nt	-6%	-8%
NC(=O)c1ccc(OCC(F)(F)C(F)(F)C(F)(F)C(F)(F)C(F)(F)C(F)F)cc1	i	-6%	0%	-1%	-11%	2%
C=C1C=C(C(F)F)n2ncc(C(=O)Nc3ccc(C(C)CC)cc3)c2N1 (stereo not given)	nt	nt	nt	nt	40%	nt
S=C(Nc1ccc2nsnc2c1)N1CCCCC1	-1%	-17%	11µM*	-1%	-9%	-6%
O=C(CSc1nc2ccccc2o1)N/N=C/c1ccc(O)c(O)c1	-12%	-21%	11µM*	nt	?	nt
Oc1ccc(-c2nc3ccc4ccccc4c3c3c2CCC3)cc1O	-2%	-6%	25µM*	-7%	0%	8%
CCC(C)[C@H](NC(=O)C1CCC(CNC(=O)[C@@H]2CCCN2C(=O)OC(C)(C)C)CC1)C(=O)O (stereo not given in full)	nt	-9%	nt	nt	150µM*	nt
N#Cc1ccccc1COC(=O)c1ccc2c(c1)OCCO2	nt	nt	nt	20%	-1%	89µM*
